ERAP1 HTS inh = blocks human ERAP1 aminopeptidase activity | hit rate 0.15% among 340,000 | recombinant ERAP1, Leu-AMC fluorescence, 60 min | inhibition, % at 10.7 µM;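 active means mean replicate inhibition of at least 30%, or all replicates individually reaching that 30% level; inactive means mean below 30% and not every replicate reaching it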;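 further: 0% = neutral control wells and 100% = L-leucinethiol positive control wells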
INS-1E GSIS act = primary screen for activators of insulin secretion dependent on glucose, INS-1E cells, GLuc reporter luminescence; INS-1E GLuc reporter insulin secretion, 2-3 h; activation, % at 16.6 µM; hit rate 0.61% among 370,000; AID 743287;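 active means lowest replicate activation of at least 40%, so every replicate reaches that level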;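 further: 0% = median of neutral control wells and 100% = median of IBMX positive control wells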
AF4-AF9 inh = blocks AF4 peptide binding to human AF9. P42568. AlphaScreen, biotin-AF4 peptide binding to FLAG-AF9. inhibition, % at 10 µM. hit rate 0.47% among 350,000;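 active means every replicate reaching a set inhibition limit, whatever the replicate mean, cut at about 25% in these data; inconclusive means mean inhibition reaches that limit but some replicates miss it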;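 further: 0% = plate neutral control median and 100% = total signal loss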
Target sequence (P42568 whole entry, looked up): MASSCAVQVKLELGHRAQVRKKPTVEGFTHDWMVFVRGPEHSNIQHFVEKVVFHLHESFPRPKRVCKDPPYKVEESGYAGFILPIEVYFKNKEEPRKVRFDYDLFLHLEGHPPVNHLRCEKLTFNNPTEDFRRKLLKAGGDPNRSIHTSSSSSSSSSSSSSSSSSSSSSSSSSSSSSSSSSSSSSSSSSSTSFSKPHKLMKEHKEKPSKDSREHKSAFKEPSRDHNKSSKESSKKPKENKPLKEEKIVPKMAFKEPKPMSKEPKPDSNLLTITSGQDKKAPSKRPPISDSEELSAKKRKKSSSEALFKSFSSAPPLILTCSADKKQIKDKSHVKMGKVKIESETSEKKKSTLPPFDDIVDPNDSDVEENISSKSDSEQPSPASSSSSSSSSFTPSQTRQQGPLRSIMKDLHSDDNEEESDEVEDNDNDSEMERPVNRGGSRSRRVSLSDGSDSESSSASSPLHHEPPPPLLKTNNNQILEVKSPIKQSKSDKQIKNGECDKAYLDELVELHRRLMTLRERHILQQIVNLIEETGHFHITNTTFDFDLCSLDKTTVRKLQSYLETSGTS
PGC1a acetyl inh = modulators of PGC1a acetylation; U2OS PGC1a acetylation, AlphaScreen anti-acetyl-lysine; with virally co-expressed GCN5 acetyltransferase; inhibition, % at 15.6 µM; hit rate 0.17% among 350,000;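 active means every replicate shows inhibition of at least 40%; inconclusive means mean inhibition at least 40% but some replicate below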;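 further: 0% = neutral control wells and 100% = positive control wells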
RAD52 anneal inh = blocks human RAD52 DNA annealing. inhibition, % at 18.7 µM. recombinant RAD52 DNA annealing, FRET fluorescence. AID 651710. hit rate 0.46% among 360,000. P43351;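 active means every replicate showing at least 50% inhibition; inconclusive means mean inhibition at least 50% but not in every replicate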
RAD54 branch = blocks human RAD54 Holliday junction branch migration; FAM/BHQ fluorescence; inhibition, % at 10.4 µM; hit rate 0.14% among 360,000; Q92698;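 active means mean normalized replicate activity at least 40 and at least half of replicates scoring 40 or more; inconclusive means only one of the two criteria met; inactive means mean below 40 and under half of replicates reaching 40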;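 further: 0% = median of neutral control wells and 100% = median of positive control wells; inhibitors cause a drop in the FAM fluorescence signal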
DNA binder FP = binds DNA, flagging false RAD52 inhibitor hits | shares compounds with RAD52 anneal inh | Salmon sperm DNA/acridine orange FP displacement, DNA binding | AC50, µM | hit rate 8% among 1,000 | AID 652128;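 active means fitted half-maximal concentration for signal loss at or below twice the highest dose tested, in every separate run, actives reach about 64 µM in these data; inconclusive means runs disagree, or flat partial signal loss, or poor fit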
* marks the source's active call; other numbers are inactive results; i = inactive; ? = inconclusive; nt = no result given. The list is not random: actives were taken first. Their share in the collection is about 1.4%.

SMILES | ERAP1 HTS inh | INS-1E GSIS act | AF4-AF9 inh | PGC1a acetyl inh | RAD52 anneal inh | RAD54 branch | DNA binder FP
O=c1c2c(-c3ccccc3)csc2nc2c3ccccc3c(NCCN3CCOCC3)nn12 | -12 | -7 | 12 | nt | 87* | nt | i
CCOc1cc(CNCCCN2CCOCC2)cc(Br)c1OCc1ccccc1Cl | 8 | 0 | 19 | nt | 50* | 6 | i
CCCC#Cc1ccc2c(c1)O[C@@H](CN(C)C(=O)Nc1ccccc1F)[C@H](C)CN([C@H](C)CO)S2(=O)=O | -2 | -28 | 5 | 4 | 23 | 1 | nt
CSc1ccc2c(c1)C(N1CCN(C)CC1)Cc1ccc(F)cc1S2 (stereo not drawn) | 8 | -25 | nt | -4 | 51* | 11 | i
CC1CN(c2ccc([N+](=O)[O-])c(NCCOc3ccc(Cl)cc3)c2)CC(C)N1 (stereo not drawn) | -2 | -34 | 21 | nt | 31 | 15 | nt
CNC12CCc3cc(OC)c(OC)c(c31)-c1cc3c(cc1C2)OCO3 (stereo not drawn) | 1 | -21 | nt | nt | 54* | nt | i
COc1ccc(-n2c(=O)cc(N3CCN(c4ccccc4)CC3)[nH]c2=O)cc1 | nt | 6 | nt | 14 | nt | -21 | nt
CN(C)CCCNc1nc2cc(-c3cnn(Cc4ccccc4)c3)sc2c(=O)n1C | -5 | -5 | 4 | nt | 59* | 48 | i
COc1ccc(NC(=O)Nc2nnc(-c3cccs3)s2)cc1 | nt | -12 | -14 | 2 | -9 | nt | nt
Cc1cc(C)c2nc3nc(C)c(C)cc3c(N)c2c1 | 20 | 6 | 1 | -8 | 91* | nt | 62µM*
Cc1c(CCOC(=O)c2cc([N+](=O)[O-])cc([N+](=O)[O-])c2)sc[n+]1CC(=O)c1ccc(Br)cc1 | -1 | -4 | 11 | nt | 94* | nt | i
C[C@H](CO)N1C[C@H](C)[C@@H](CN(C)C(=O)Nc2cccc(F)c2)Oc2ncc(C3=CCCCC3)cc2C1=O | -2 | -16 | 1 | -6 | 22 | -3 | nt
COc1ccc(CN2CC3(CCN(Cc4ccccn4)CC3)c3c(n(C)c4cc(OC)ccc34)[C@@H]2CO)cc1 | nt | -21 | 18 | -8 | nt | nt | nt
CCN(CC)CCOC(=O)c1ccc(N)cc1 | -3 | nt | -3 | -11 | 88* | -1 | i
CCN1CCN(c2cc(C)c3cc(NC(=O)c4cc(OC)cc(OC)c4)ccc3n2)CC1 | 1 | 16 | 16 | -27 | 55* | 34 | i
O=C(C1CCCC1)N1CC2(C1)[C@H](c1ccccc1)[C@@H](CO)N2Cc1ccccc1F | 2 | -14 | -1 | 4 | -46 | nt | nt
CC(C)=C(C)c1cc2nc(NCCCN(C)C)n(C)c(=O)c2s1 | 1 | nt | 5 | 2 | 8 | 7 | nt
O=C(NC1Cc2ccccc2C1)[C@H]1[C@H](CO)[C@H]2Cn3c(ccc(-c4ccccc4F)c3=O)[C@@H]1N2 | 6 | 11 | 1 | -3 | -21 | 4 | nt
COc1ccc(C2(C(=O)Nc3nncs3)CCCC2)cc1 | nt | -6 | nt | -9 | nt | 11 | nt
COCC(=O)O[C@]1(CCN(C)CCCc2nc3ccccc3[nH]2)CCc2cc(F)ccc2[C@@H]1C(C)C | -15 | 73 | 11 | -22 | 54* | 22 | i
O=[N+]([O-])c1ccc(COc2ccccc2CN2CCCC2)cc1 | nt | 1 | 2 | 1 | 77* | 9 | i
O=C1O[C@@H](c2ccccc2)[C@@H](c2ccccc2)N2[C@@H](c3ccccc3OCCO)[C@]3(C(=O)Nc4ccc(C#CC5=CCCCC5)cc43)[C@@H](C(=O)N3CCN(c4ncccn4)CC3)[C@H]12 | -1 | nt | 0 | nt | -41 | -3 | nt
COc1ccc2cc3[n+](cc2c1OC)CCc1cc2c(cc1-3)OCO2 | 0 | -18 | -1 | -1 | 75* | 72* | i
CCOC(=O)c1ccc(-c2ccc(/C=N/NC(=O)c3cncc(Br)c3)o2)cc1 | 2 | -2 | -6 | 0 | -79 | -11 | nt
CCC(C)[C@H](N)c1cn([C@@H](Cc2cc3ccccc3[nH]2)C(=O)N2CCNCC2)nn1 (stereo partly drawn) | 6 | 6 | 30* | nt | 96* | 12 | i
NCCCC[C@H]1CNC(=S)N1CCCCC1CCCCC1 | nt | 40 | 15 | 3 | 86* | 20 | i
OCCCNc1c2ccccc2nc2ccccc12 | 2 | -11 | -12 | -41 | 95* | 97* | 53µM*
CCc1nc2ccc(C(=O)Nc3cc(-c4ccccc4)ccc3OC)cn2c1N(CCN(C)C)CC1CC1 | 5 | 0 | 30* | -35 | 63* | 18 | i
COc1ccc2c3c([nH]c2c1)[C@H](CO)NCC31CN(C(=O)c2ccccc2)C1 | nt | 19 | nt | nt | nt | nt | nt
C(=N\Nc1nc2ccccc2[nH]1)/c1ccc2c(c1)OCO2 | -1 | -6 | 4 | nt | -5 | nt | nt

Source: PubChem
